{"source": "ChEMBL document CHEMBL1201862", "about": "“PubChem BioAssay data set” (2004)", "note": "Among all 420,000 compounds or so, about 50,000 (12%) were called active. About 26% were inconclusive and are not listed. No cut-off for these calls is given here. The full list was thinned out, with actives kept by preference.", "data": [{"molecular_target": "Tyrosyl-DNA phosphodiesterase 1 (Homo sapiens) (UniProt Q9NUW8)", "sequence (Q9NUW8 whole entry)": "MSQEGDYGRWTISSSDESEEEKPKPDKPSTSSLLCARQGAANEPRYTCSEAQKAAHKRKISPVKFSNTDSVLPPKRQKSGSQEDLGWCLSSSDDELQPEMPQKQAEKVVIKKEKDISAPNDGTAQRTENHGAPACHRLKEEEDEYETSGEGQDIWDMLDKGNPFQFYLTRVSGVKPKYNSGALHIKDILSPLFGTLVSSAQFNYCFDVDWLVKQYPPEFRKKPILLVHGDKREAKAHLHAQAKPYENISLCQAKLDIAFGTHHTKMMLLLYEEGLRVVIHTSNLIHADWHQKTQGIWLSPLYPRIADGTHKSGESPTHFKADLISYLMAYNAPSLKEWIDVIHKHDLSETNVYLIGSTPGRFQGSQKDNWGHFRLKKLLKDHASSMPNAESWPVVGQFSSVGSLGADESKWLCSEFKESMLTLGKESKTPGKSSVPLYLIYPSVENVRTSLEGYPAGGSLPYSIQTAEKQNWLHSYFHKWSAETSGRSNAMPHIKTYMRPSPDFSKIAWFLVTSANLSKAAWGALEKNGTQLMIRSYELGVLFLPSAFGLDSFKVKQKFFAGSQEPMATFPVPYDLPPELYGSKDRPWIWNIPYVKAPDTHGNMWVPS", "test": "qHTS for Inhibitors of human tyrosyl-DNA phosphodiesterase 1 (TDP1): qHTS in cells in presence of CPT.", "assay_type": "functional", "values": [{"smiles": "Cc1cccc2c1N(CCCCI)C=S2C", "note": "(stereo not given)", "Potency": "3.98 µM (active)"}, {"smiles": "ICCCCN1C=S(CI)c2ccccc21", "note": "(stereo not given)", "Potency": "10 µM (active)"}, {"smiles": "CC(C)C(C)c1cccc2c1NC=S2C(C)C(C)C", "note": "(stereo not given)", "Potency": "5.62 µM (active)"}, {"smiles": "COc1ccc(OC)c(/C=C/c2cccc3c2N(CCCCI)C=S3/C=C/c2cc(OC)ccc2OC)c1", "note": "(stereo not given)", "Potency": "6.31 µM (active)"}, {"smiles": "COc1ccccc1/C=C/C(=O)c1cccs1", "Potency": "9.44 µM (active)"}]}]}
